Measurements from PubChem BioAssay AID1159580 (chemical genetic matrix, 2015).
Screen size: about 5,500 compounds; about 2,000 (36%) were called active. About 18% were inconclusive and are not listed. No stated cut-off is given here; in the data, active means normalized growth mostly below about 0.91 (no sharp cut-off); inconclusive means no clear call, values can overlap the other calls; inactive means mostly above about 0.92. Some of the results follow.

Test: chemical genetic growth profiling, strain panel (AID 1159580);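 further: tested at 20 µM; growth read once vehicle control cultures reached saturation at 30 °C; 1 = growth at the plate median or of vehicle wells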
Details: growth OD

Measured: normalized growth

CC(=O)OCC(CCn1cnc2cnc(N)nc21)COC(C)=O
inactive: S. cerevisiae deletion strains, locus YJR075W, strain HOC1, stronger effect = lower value 0.991 | S. cerevisiae deletion strains, locus YKL009W, strain mrt4, stronger effect = lower value 0.973 | S. cerevisiae deletion strains, locus YKL068W, stronger effect = lower value 0.977 | S. cerevisiae deletion strains, locus YKL085W, strain MDH1 (second series), stronger effect = lower value 0.971 | S. cerevisiae deletion strains, locus YKL085W, strain MDH1, stronger effect = lower value 0.971 | S. cerevisiae deletion strains, locus YKL160W, strain elf1, stronger effect = lower value 0.981 | S. cerevisiae deletion strains, locus YKL190W, strain CNB1, stronger effect = lower value 0.989 | S. cerevisiae deletion strains, locus YKR001C, strain vps1, stronger effect = lower value 0.986 | S. cerevisiae deletion strains, locus YKR026C, strain gcn3, stronger effect = lower value 0.991 | S. cerevisiae deletion strains, locus YKR091W, strain srl3, stronger effect = lower value 0.989 | S. cerevisiae deletion strains, locus YLL001W, strain dnm1, stronger effect = lower value 0.986 | S. cerevisiae deletion strains, locus YLL026W, stronger effect = lower value 0.987 | S. cerevisiae deletion strains, locus YLL041C, strain sdh2, stronger effect = lower value 0.99 | S. cerevisiae deletion strains, locus YLR027C, strain aat2, stronger effect = lower value 0.97 | S. cerevisiae deletion strains, locus YLR039C, strain RIC1, stronger effect = lower value 0.955 | S. cerevisiae deletion strains, locus YLR058C, strain SHM2, stronger effect = lower value 0.977 | S. cerevisiae deletion strains, locus YLR102C, strain apc9, stronger effect = lower value 0.963 | S. cerevisiae deletion strains, locus YLR113W, strain HOG1, stronger effect = lower value 0.966 | S. cerevisiae deletion strains, locus YLR221C, strain rsa3, stronger effect = lower value 1 | S. cerevisiae deletion strains, locus YLR258W, strain gsy2, stronger effect = lower value 0.992 | S. cerevisiae deletion strains, locus YLR262C, strain YPT6 (second series), stronger effect = lower value 0.985 | S. cerevisiae deletion strains, locus YLR262C, strain YPT6, stronger effect = lower value 0.96 | S. cerevisiae deletion strains, locus YLR268W, strain sec22, stronger effect = lower value 0.964 | S. cerevisiae deletion strains, locus YLR320W, strain mms22, stronger effect = lower value 1.01 | S. cerevisiae deletion strains, locus YLR330W, strain CHS5, stronger effect = lower value 0.986 | S. cerevisiae deletion strains, locus YLR342W, strain FKS1 (second series), stronger effect = lower value 1.03 | S. cerevisiae deletion strains, locus YLR342W, strain FKS1, stronger effect = lower value 0.989 | S. cerevisiae deletion strains, locus YLR357W, strain rsc2, stronger effect = lower value 0.969 | S. cerevisiae deletion strains, locus YLR370C, strain arc18, stronger effect = lower value 0.994 | S. cerevisiae deletion strains, locus YLR371W, strain rom2, stronger effect = lower value 0.955 | S. cerevisiae deletion strains, locus YLR384C, strain iki3, stronger effect = lower value 0.974 | S. cerevisiae deletion strains, locus YLR418C, strain cdc73, stronger effect = lower value 0.982 | S. cerevisiae deletion strains, locus YML016C, strain PPZ1, stronger effect = lower value 0.981 | S. cerevisiae deletion strains, locus YML032C, strain rad52, stronger effect = lower value 0.975 | S. cerevisiae deletion strains, locus YML120C, strain ndi1, stronger effect = lower value 0.989 | S. cerevisiae deletion strains, locus YML124C, strain tub3, stronger effect = lower value 0.973 | S. cerevisiae deletion strains, locus YMR058W, strain fet3, stronger effect = lower value 0.988 | S. cerevisiae deletion strains, locus YMR078C, strain ctf18, stronger effect = lower value 0.972 | S. cerevisiae deletion strains, locus YMR125W, strain sto1, stronger effect = lower value 0.986 | S. cerevisiae deletion strains, locus YMR129W, stronger effect = lower value 0.986 | S. cerevisiae deletion strains, locus YMR205C, strain PFK2, stronger effect = lower value 0.992 | S. cerevisiae deletion strains, locus YMR223W, strain ubp8, stronger effect = lower value 0.988 | S. cerevisiae deletion strains, locus YMR231W, strain pep5, stronger effect = lower value 0.986 | S. cerevisiae deletion strains, locus YMR263W, strain SAP30, stronger effect = lower value 0.993 | S. cerevisiae deletion strains, locus YMR307W, strain GAS1, stronger effect = lower value 0.957 | S. cerevisiae deletion strains, locus YNL067W, strain RPL9B, stronger effect = lower value 1 | S. cerevisiae deletion strains, locus YNL071W, strain lat1, stronger effect = lower value 0.995 | S. cerevisiae deletion strains, locus YNL128W, strain TEP1, stronger effect = lower value 0.992 | S. cerevisiae deletion strains, locus YNL153C, strain GIM3, stronger effect = lower value 0.996 | S. cerevisiae deletion strains, locus YNL183C, strain NPR1, stronger effect = lower value 0.959 | S. cerevisiae deletion strains, locus YNL209W, strain ssb2, stronger effect = lower value 0.994 | S. cerevisiae deletion strains, locus YNL233W, strain BNI4, stronger effect = lower value 0.99 | S. cerevisiae deletion strains, locus YNL248C, strain rpa49, stronger effect = lower value 0.991 | S. cerevisiae deletion strains, locus YNL250W, strain rad50, stronger effect = lower value 0.971 | S. cerevisiae deletion strains, locus YNL271C, strain bni1, stronger effect = lower value 0.956 | S. cerevisiae deletion strains, locus YNL298W, strain CLA4, stronger effect = lower value 0.946 | S. cerevisiae deletion strains, locus YNL307C, strain MCK1, stronger effect = lower value 0.99 | S. cerevisiae deletion strains, locus YNL322C, strain KRE1 (second series), stronger effect = lower value 0.995 | S. cerevisiae deletion strains, locus YNL322C, strain KRE1, stronger effect = lower value 0.99 | S. cerevisiae deletion strains, locus YNR049C, strain mso1, stronger effect = lower value 0.983 | S. cerevisiae deletion strains, locus YNR052C, strain pop2, stronger effect = lower value 0.967 | S. cerevisiae deletion strains, locus YOL006C, strain TOP1, stronger effect = lower value 0.955 | S. cerevisiae deletion strains, locus YOL012C, strain htz1 0.703 | S. cerevisiae deletion strains, locus YOL147C, strain pex11, stronger effect = lower value 0.969 | S. cerevisiae deletion strains, locus YOR001W, strain rrp6, stronger effect = lower value 0.974 | S. cerevisiae deletion strains, locus YOR061W, strain CKA2, stronger effect = lower value 0.966 | S. cerevisiae deletion strains, locus YOR069W, strain VPS5, stronger effect = lower value 0.982 | S. cerevisiae deletion strains, locus YOR070C, strain gyp1, stronger effect = lower value 0.996 | S. cerevisiae deletion strains, locus YOR080W, strain dia2, stronger effect = lower value 0.975 | S. cerevisiae deletion strains, locus YOR083W, strain WHI5, stronger effect = lower value 0.987 | S. cerevisiae deletion strains, locus YOR106W, strain vam3, stronger effect = lower value 0.982 | S. cerevisiae deletion strains, locus YOR136W, strain idh2, stronger effect = lower value 0.959 | S. cerevisiae deletion strains, locus YOR144C, strain elg1, stronger effect = lower value 0.958 | S. cerevisiae deletion strains, locus YOR184W, strain ser1, stronger effect = lower value 0.966 | S. cerevisiae deletion strains, locus YOR231W, strain MKK1, stronger effect = lower value 0.991 | S. cerevisiae deletion strains, locus YOR265W, strain rbl2, stronger effect = lower value 0.98 | S. cerevisiae deletion strains, locus YOR270C, strain vph1, stronger effect = lower value 1 | S. cerevisiae deletion strains, locus YOR290C, strain snf2, stronger effect = lower value 1.01 | S. cerevisiae deletion strains, locus YOR316C, strain cot1, stronger effect = lower value 0.958 | S. cerevisiae deletion strains, locus YPL051W, strain arl3, stronger effect = lower value 0.984 | S. cerevisiae deletion strains, locus YPL055C, strain LGE1, stronger effect = lower value 0.992 | S. cerevisiae deletion strains, locus YPL078C, strain atp4, stronger effect = lower value 0.976 | S. cerevisiae deletion strains, locus YPL106C, strain sse1, stronger effect = lower value 0.973 | S. cerevisiae deletion strains, locus YPL240C, strain hsp82, stronger effect = lower value 0.973 | S. cerevisiae deletion strains, locus YPL241C, strain CIN2, stronger effect = lower value 0.993 | S. cerevisiae deletion strains, locus YPL256C, strain CLN2, stronger effect = lower value 0.958 | S. cerevisiae deletion strains, locus YPR119W, strain clb2, stronger effect = lower value 0.974 | S. cerevisiae deletion strains, locus YPR141C, strain kar3, stronger effect = lower value 0.943 | S. cerevisiae deletion strains, locus YPR163C, strain tif3, stronger effect = lower value 0.966 | S. cerevisiae deletion strains, locus YPR167C, strain met16, stronger effect = lower value 0.962 | S. cerevisiae deletion strains, strain wtn01, stronger effect = lower value 0.965 | S. cerevisiae strains, strain wild type, stronger effect = lower value 0.994
